Here are results for 28 molecules from ChEMBL document CHEMBL1961873, “Compounds: GSK PKIS; Assays: Nanosyn kinase panel” (2012).

The target of assay [1] is Serine/threonine-protein kinase PAK 6 (Homo sapiens) (UniProt Q9NQU5). To be noted: at 1 µM.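 Further: values are mean percent inhibition of PAK6 kinase.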
Assay [2] concerns Tyrosine-protein kinase ABL1 (Homo sapiens), P00519 [E255K]. Particulars: at 0.1 µM.
Assay [3] has the same test system. To be noted: at 1 µM.
Assay [4] deals with Tyrosine-protein kinase ABL1 (Homo sapiens), P00519 [H396P]. To be noted: at 0.1 µM.
The test system is the same in assay [5]. Particulars: at 1 µM.
Assay [6] deals with Tyrosine-protein kinase ABL1 (Homo sapiens), P00519 [M351T]. Particulars: at 0.1 µM.
The test system is the same in assay [7]. To be noted: at 1 µM.
Assay [8] has as its system Tyrosine-protein kinase ABL1 (Homo sapiens), P00519 [Q252H]. Particulars: at 0.1 µM.
Assay [9] has the same test system. To be noted: at 1 µM.
In assay [10] the test system is Tyrosine-protein kinase ABL1 (Homo sapiens), P00519 [T315I]. Particulars: at 0.1 µM.

Each structure is given as a SMILES string.

Serine/threonine-protein kinase PAK 6 (Homo sapiens), sequence (Q9NQU5 whole entry, looked up): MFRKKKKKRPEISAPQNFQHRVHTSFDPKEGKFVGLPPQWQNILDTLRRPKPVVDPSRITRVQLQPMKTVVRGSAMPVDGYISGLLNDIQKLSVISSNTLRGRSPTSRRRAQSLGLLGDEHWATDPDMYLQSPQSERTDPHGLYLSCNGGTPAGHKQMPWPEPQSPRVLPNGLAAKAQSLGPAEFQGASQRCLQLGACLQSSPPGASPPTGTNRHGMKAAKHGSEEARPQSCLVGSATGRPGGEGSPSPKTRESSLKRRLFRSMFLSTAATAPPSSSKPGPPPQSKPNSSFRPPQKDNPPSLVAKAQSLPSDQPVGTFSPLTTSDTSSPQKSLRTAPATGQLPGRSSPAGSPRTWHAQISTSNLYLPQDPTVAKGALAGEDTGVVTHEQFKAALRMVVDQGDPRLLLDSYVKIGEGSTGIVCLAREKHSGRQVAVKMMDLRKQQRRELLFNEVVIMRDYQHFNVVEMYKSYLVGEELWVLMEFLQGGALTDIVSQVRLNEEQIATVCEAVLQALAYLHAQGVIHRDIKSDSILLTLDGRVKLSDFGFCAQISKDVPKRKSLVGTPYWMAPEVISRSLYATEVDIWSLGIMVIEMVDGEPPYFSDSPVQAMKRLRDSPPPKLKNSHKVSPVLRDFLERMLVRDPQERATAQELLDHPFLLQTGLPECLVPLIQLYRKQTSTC

As usually defined, the inhibition is the change of the read-out against control, counted positive when it falls. Regarding `[O-][S+]1CCN(Cc2ccc(-c3ccc4ncnc(Nc5ccc(OCc6ccccc6)c(F)c5)c4c3)o2)CC1`, the inhibition in assay [1] is -0.59%; in assay [2] it was 1.66%; in assay [3] it was 2.97%; in assay [4] it was 2.03%; in assay [5], 0.51%; in assay [6] it was 2.17%. Also, the inhibition in assay [7] was 0.04%; in assay [8], 1.58%; in [9], 0.89%; in [10], 1.21%.
Regarding `CC(C)=Cc1cccc2c1/C(=N/Nc1ccc(S(N)(=O)=O)cc1)C(=O)N2`, the inhibition in [1] is -0.47%; in assay [2], 1.22%; in assay [3], 9.2%; in [4], 2.39%; in assay [5], 13.8%; in assay [6], 2.77%. In addition, the inhibition is 26.6% in assay [7], 3% in assay [8], 18.2% in assay [9] and 0.99% in [10].
Regarding `COc1cc2ncn(-c3cc(O[C@H](C)c4ccccc4Cl)c(C(N)=O)s3)c2cc1OC`, the inhibition in assay [1] stood at 11.9%; in assay [2], 3.23%; in assay [3] it was 28.1%; in [4], 10.7%; in assay [5], 49.4%; in [6], 9.46%. In addition, the inhibition in assay [7] was 48.3%; in [8] it was 9.97%; in assay [9], 43.2%; in assay [10] it was 11.2%.
In the case of `CCn1c(-c2nonc2N)nc2cnc(Oc3cccc(NC(=O)c4ccc(OCCN5CCOCC5)cc4)c3)cc21`, the inhibition in assay [1] was -8.77%; in [2], 3.79%; in assay [3], 3.89%; in assay [4], 4.58%; in assay [5], 4.2%; in [6], 2.23%. The inhibition was determined as 2.73% in assay [7], 4.73% in assay [8], 3.88% in assay [9] and 4.38% in [10].
For `COc1ccc(-c2coc3ncnc(N)c23)cc1`, the inhibition is -1.23% in [1]; 3.51% in assay [2]; 9.75% in assay [3]; 5.34% in assay [4]; 11.3% in [5]; 3.43% in assay [6]. The inhibition in assay [7] was 8.4%; in [8], 5.31%; in [9], 9.48%; in assay [10], 1.41%.
Take `Cc1cc(O)cc(C)c1/C=C/c1cncc(-c2nn[nH]n2)c1`: the inhibition in assay [1] was -4.74%; in assay [2], 17.8%; in [3] it was 79.3%; in [4], 21.5%; in [5] it was 79.8%; in assay [6], 17.1%. Moreover, the inhibition came out at 79.9% in assay [7], 23.1% in [8], 81.6% in assay [9] and 2.2% in [10].
As for `CCn1c(-c2nonc2N)nc2ccncc21`, the inhibition in assay [1] was -3.52%; in assay [2], 1.78%; in assay [3], -1.53%; in [4] it was -0.24%; in assay [5], -0.08%; in assay [6], 0.64%. Besides, the inhibition in [7] was 3.06%; in [8], 3.21%; in assay [9], -0.21%; in assay [10], -0.01%.
`O=C1NC(=O)C(c2ccc(Cl)cc2)=C1Nc1ccc(Cl)c(C(=O)O)c1`: the inhibition is -0.68% in [1]; 2.02% in [2]; -2.33% in assay [3]; -0.65% in [4]; 1.82% in assay [5]; 1.3% in assay [6]. In addition, the inhibition was determined as 4.53% in assay [7], 1.18% in assay [8], 1.68% in assay [9] and 0.69% in assay [10].
Regarding `COc1cc2ncn(-c3cc(O[C@@H](C)c4ccccc4Cl)c(C(N)=O)s3)c2cc1OC`, the inhibition was -1.4% in assay [1]; 7.11% in assay [2]; 21.4% in assay [3]; 9.2% in assay [4]; 33.8% in assay [5]; 3.76% in assay [6]. The inhibition in [7] is 29.7%; in assay [8] it was 6.57%; in [9], 28.5%; in assay [10], 3.45%.
`O=C1Nc2ccc(C(=O)c3ccco3)cc2C1=Cc1cc(Cl)c(O)c(Cl)c1`: the inhibition in [1] is 0.19%; in assay [2], 3.7%; in assay [3] it was 15.1%; in [4], 3.27%; in assay [5] it was 13.7%; in assay [6], 3.29%. Besides, the inhibition was found to be 12.9% in assay [7], 5.53% in assay [8], 17.7% in assay [9] and 3.59% in assay [10].
Take `COC(=O)Nc1nc2cc(Oc3cccc(NC(=O)Nc4cc(C(F)(F)F)ccc4F)c3)ccc2[nH]1`: the inhibition in assay [1] is -6.76%; in [2], 0.37%; in assay [3], 7.39%; in assay [4], 9.03%; in assay [5], 41.7%; in [6], 34.8%. The inhibition came out at 69.3% in [7], 32.1% in assay [8], 68.6% in assay [9] and 2.28% in assay [10].
Consider `NS(=O)(=O)c1cccc(-c2ccc3c(NC(=O)C4CC4)n[nH]c3c2)c1`, for which the inhibition in [1] was -8.66%; in assay [2] it was 1.26%; in assay [3], 7.94%; in assay [4] it was 3.4%; in assay [5], 21.7%; in assay [6] it was 7.02%. Further, the inhibition was 20.2% in assay [7], 2.5% in assay [8], 9.03% in assay [9] and 3.32% in [10].
`COc1ccc(COc2ccc(Cc3cnc(N)nc3N)cc2OC)cc1`: the inhibition in assay [1] is -2.29%; in [2], 1.25%; in assay [4], 0.76%; in [5], -1.33%; in assay [6] it was 3.17%; in [7] it was -0.65%. In addition, the inhibition is 2.23% in assay [8], -0.16% in assay [9] and -0.36% in [10].
For the molecule `COc1ccccc1Nc1ncc(-c2ccccc2)o1`, the inhibition was -9.8% in assay [1]; 3.77% in assay [2]; 8% in [3]; 6.53% in assay [4]; 15.2% in [5]; 2.78% in assay [6]. Besides, the inhibition in [7] came out at 10.8%; in assay [8] it was 5.47%; in assay [9], 9.74%; in assay [10] it was 2.77%.
For `CN1CCC(C(=O)Nc2n[nH]c3nnc(-c4ccccc4)cc23)CC1`, the inhibition was -6.17% in assay [1]; 1.81% in assay [2]; 6.11% in assay [3]; 4.23% in assay [4]; 4.8% in assay [5]; 2.25% in assay [6]. Besides, the inhibition in assay [7] was determined as 1.61%; in [8] it was 3.6%; in assay [9], 3.36%; in assay [10], 3.4%.
Regarding `NCc1ccc(-c2nc(-c3ccc(Cl)c(O)c3)c(-c3ccncc3)[nH]2)cc1`, the inhibition in assay [1] is 0.88%; in [2] it was 7.57%; in [3] it was 43.3%; in assay [4], 9.07%; in assay [5], 48.9%; in assay [6] it was 11.2%. Besides, the inhibition was found to be 43.9% in assay [7], 7.54% in assay [8], 38.4% in assay [9] and 3.08% in [10].
On to `CNC(=O)c1cncc(/C=C/c2c(Cl)cccc2Cl)c1`, for which the inhibition in assay [1] is -7.96%; in [2], 3.46%; in [3] it was 33.3%; in [4] it was 9.69%; in assay [5] it was 47.2%; in [6], 6.02%. Further, the inhibition is 42.2% in [7], 8.15% in assay [8], 41.9% in [9] and -0.11% in assay [10].
For `CS(=O)(=O)CCNCc1ccc(-c2ccc3ncnc(Nc4ccc(OCc5cccc(F)c5)c(C(F)(F)F)c4)c3c2)o1`, the inhibition was 4.46% in assay [2]; 3.49% in assay [3]; 4.63% in assay [4]; 3.75% in [5]; 4.03% in assay [6]; 1.37% in [7]. The inhibition in [8] came to 4.26%; in [9], 2.45%; in [10], 1.73%.
`COc1ccc(-c2nn3ncccc3c2-c2ccnc(Nc3ccc(Cl)c(C(F)(F)F)c3)n2)cc1`: the inhibition is -4.72% in assay [1]; 0.96% in assay [2]; 5.54% in assay [3]; 0.79% in assay [4]; 8.65% in assay [5]; 2.03% in assay [6]. Further, the inhibition in assay [7] came to 26.5%; in assay [8] it was 4.06%; in [9], 18.9%; in [10], 1.74%.
Take `CC1=C(C(=O)Nc2ccc3[nH]ncc3c2)C(c2ccc3ccccc3c2)CC(=O)N1` (stereo not given): the inhibition in assay [1] was -2.6%; in [2], 2.56%; in assay [3] it was 3.94%; in assay [4], 3.48%; in assay [5], 12.3%; in [6], 3.47%. Moreover, the inhibition in assay [7] worked out at 14.9%; in assay [8] it was 3.89%; in [9] it was 17.1%; in assay [10], 5.08%.
On to `Fc1cccc(COc2ccc(Nc3ncnc4cc(-c5ccc[nH]5)sc34)cc2Cl)c1`, for which the inhibition stood at 1.82% in assay [2]; 7.42% in assay [3]; 3.38% in assay [4]; 5.8% in assay [5]; 0.9% in [6]; 5.26% in assay [7]. The inhibition is 2.05% in assay [8], 6.45% in [9] and 0.63% in [10].
For the molecule `c1cnn2ncc(-c3ccnc(Nc4ccc5c(c4)OCCO5)n3)c2c1`, the inhibition amounted to 9.62% in assay [1]; 4.75% in assay [2]; 20.4% in assay [3]; 6.51% in [4]; 34.4% in assay [5]; 6.73% in assay [6]. Besides, the inhibition came to 40.9% in assay [7], 9.02% in assay [8], 40.7% in [9] and 6.27% in assay [10].
As for `CCN1CCC(CC(=O)Nc2n[nH]c3nc(-c4cccs4)c(Br)cc23)CC1`, the inhibition in [1] was -1.76%; in [2] it was -1.62%; in assay [3], 2.21%; in assay [4], -0.27%; in assay [5], 8.03%; in [6] it was -0.05%. Moreover, the inhibition came to 4.95% in assay [7], 0.92% in assay [8], 11.6% in [9] and 3.23% in [10].
Consider `CCn1c(-c2nonc2N)nc2c(C#CC(C)(C)O)nc(CN3CCCC3)cc21`, for which the inhibition in [1] is -0.08%; in assay [2], 0.01%; in assay [3] it was 0.44%; in assay [4], 0.09%; in assay [5] it was 0.68%; in [6], -0.36%. For the same molecule, the inhibition is 2.83% in [7], 0.06% in [8], 3.09% in assay [9] and -0.43% in assay [10].
Regarding `CC1=C(C(=O)Nc2ccc3[nH]ncc3c2)C(c2ccc(F)cc2)NC(=O)N1` (stereo not given), the inhibition in [1] is -1.9%; in [2], -0.56%; in assay [3] it was 4.16%; in [4] it was 1.62%; in assay [5] it was 1.78%; in assay [6] it was 1.52%. Further, the inhibition in [7] came to 3.88%; in assay [8], 2.07%; in assay [9] it was 3.37%; in [10], 0.1%.
On to `NS(=O)(=O)c1ccc(N/N=C2\C(=O)Nc3ccc(C(=O)NCCc4c[nH]cn4)cc32)cc1`, for which the inhibition was determined as 3.67% in assay [1]; 5.1% in assay [2]; 6.98% in assay [3]; 3.97% in [4]; 11.2% in [5]; 4.18% in assay [6]. Also, the inhibition in assay [7] turned out to be 9.6%; in assay [8], 5.47%; in assay [9], 8.73%; in [10], 3.68%.
Consider `COc1ccc(-c2ccncc2)cc1C(N)=O`, for which the inhibition was 2.26% in assay [2]; 3.56% in [3]; 4.08% in assay [4]; 3.48% in assay [5]; -0.68% in [6]; -0.45% in assay [7]. Also, the inhibition in assay [8] was determined as 3.19%; in [9] it was 2.33%; in assay [10], 2.27%.
As for `Nc1nc(-c2ccc3c(c2)C(=Cc2cc(Br)c(O)c(Br)c2)C(=O)N3)cs1`, the inhibition is -0.02% in assay [2]; 6.46% in [3]; 0.77% in [4]; 4.36% in [5]; -0.05% in assay [6]; 4.99% in [7]. The inhibition is 2.23% in [8], 6.93% in [9] and -0.15% in assay [10].
